Screening data from PubChem BioAssay.
LmPK inh: qHTS Assay for Inhibitors of Leishmania Mexicana Pyruvate Kinase (LmPK). Potency, µM (highest dose often 57.5 µM), most hits filed as inhibitors. 290,000 compounds, 0.37% hits. AID 1721, 2009. purified LmPK, Kinase-Glo ATP luminescence, 1 h. Q27686
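Purified LmPK (0.1 nM) with 0.5 mM PEP and 0.1 mM ADP in imidazole buffer pH 7.2 with MgCl2/KCl, 1 h at room temperature. ATP formed was read by luciferase luminescence and normalized to no-enzyme and uninhibited controls.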
Giardia FBPA inh: qHTS Assay for Inhibitors of Fructose-1,6-bisphosphate Aldolase from Giardia Lamblia; A8B2U2; purified Giardia FBPA; Potency, µM (series often up to 59.6 µM), most hits filed as inhibitors; 290,000 compounds, 0.71% hits; AID 2451, 2010; further: nearly all actives have a fitted effect of over 55% in size
Target sequence (A8B2U2 whole entry, looked up): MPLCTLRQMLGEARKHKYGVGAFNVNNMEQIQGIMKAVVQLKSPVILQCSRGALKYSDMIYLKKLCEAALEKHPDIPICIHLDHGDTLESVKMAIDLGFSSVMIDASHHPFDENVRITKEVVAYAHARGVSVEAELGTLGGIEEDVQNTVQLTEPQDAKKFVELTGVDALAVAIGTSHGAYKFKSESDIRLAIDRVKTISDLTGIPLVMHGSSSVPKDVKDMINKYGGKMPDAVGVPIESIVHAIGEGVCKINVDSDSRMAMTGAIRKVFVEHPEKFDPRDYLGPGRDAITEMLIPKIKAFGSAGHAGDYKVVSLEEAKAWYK
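40 nM FBPA preincubated 10 min at RT with compound (up to 57.5 uM final), then substrate plus GAPDH/TPI/NAD/arsenate coupling and diaphorase/resazurin added. Fluorescence read after 20 min at RT, 525/598 nm.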
Tb PYK inh: qHTS of Trypanosoma Brucei Inhibitors; Potency, µM (doses to about 76.8 µM), hits mostly inhibitors; TbPYK enzyme, Kinase-Glo Plus ATP luminescence, 45 min; pyruvate kinase (Trypanosoma brucei), Q57TT1; AID 624173, 2012; 410,000 compounds, 0.12% hits; further: nearly all actives have a fitted effect of over 50% in size
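TbPYK + substrate in 50 mM TEA pH 7.2, 100 mM KCl, 10 mM MgCl2, 0.05% BSA, 0.01% Tween-20; cpd pinned; ADP 130 uM final; 45 min RT; Kinase-Glo Plus 10 min; luminescence endpoint.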
CHX counter: Cycloheximide Counterscreen for Small Molecule Inhibitors of Shiga Toxin | cell reporter, cycloheximide protein synthesis inhibition counterscreen | 300,000 compounds, 12% hits | max response, %; in the data active means max response mostly above about 13%, no sharp cut-off; inactive means mostly below about 14%; further: read at 38.3 µM for the half of the compounds with a filed dose
Shiga inhibitor: A qHTS for Small Molecule Inhibitors of Shiga Toxin; Vero cells, Shiga toxin protein synthesis inhibition reporter; inhibition, % at 38.7 µM; 290,000 compounds, 9.2% hits; AID 2315, 2010; in the data active means inhibition mostly above about 28%, no sharp cut-off; inactive means mostly below about 43%
RE007 growth inh: qHTS Assay for Inhibitors of the HIV-1 protein Vpr; S. pombe RE007 Vpr strain, BacTiter-Glo ATP luminescence, 24 h; Potency, µM (doses to about 92.2 µM), most hits filed as inhibitors; 360,000 compounds, 0.21% hits; active means well fitted falling curve with a large enough effect; inconclusive means small, poorly fitted or top-dose-only effect; inactive means no such curve, though single readings can be large or run the other way; further: nearly all actives have a fitted effect of over 50% in size
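Fission yeast RE007 carrying one integrated HIV-1 vpr copy, seeded at OD 0.01 in PMG+AL medium with 23 nL pinned compound. Grown 24 h at 30 degrees; viability read by BacTiter-Glo luminescence after 5 min.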
Of the large screens only hits and unclear results are named; the others gave an inactive call; ! = not active in a repeat. The sample as a whole holds a higher share of hits than the screen did. Unless noted, the call rests on the fitted dose curve; in most records, active means well fitted curve in the direction sought with a large enough effect; inconclusive means small, poorly fitted or top-dose-only effect, or another doubt; inactive means no such curve, though single readings can be large; an effect the other way counts as inactive or inconclusive.

CC(C)=CCCC(C)CN1CCC(N2CCC(C(=O)NC(C)C)CC2)CC1 (configuration not stated)	none
O=C(Nc1ccc2nc(-c3ccccc3)[nH]c2c1)c1cccs1	CHX counter 32
O=C(N/N=C/c1ccc[nH]1)c1cccc(Br)c1	Giardia FBPA inh inconclusive, CHX counter 31, Shiga inhibitor active
COc1ccc2[nH]c(C(=O)NCCN3CCOCC3)cc2c1	none
O=C(Cc1cccs1)N/N=C/C=C/c1ccccc1	CHX counter 25, Shiga inhibitor 59
CCC(C)NC(=O)CSc1nnc(-c2cc(-c3ccc(C)cc3)nc3ccccc23)n1N (configuration not stated)	none
Cc1ccccc1OCC(=O)Nc1cccc2nsnc12	none
CC(Sc1nnc(NCc2ccccc2)s1)C(=O)Nc1ccc2c(c1)C(=O)c1ccccc1C2=O (configuration not stated)	CHX counter 63, Shiga inhibitor 64
C/C(=C\C(=O)c1ccc(Cl)cc1)Nc1ccc(N2CCOCC2)cc1	none
Cc1ccc(N=Cc2ccc[nH]2)c(O)c1	Giardia FBPA inh inconclusive, CHX counter 44, Shiga inhibitor 98
CN(C)c1ccc(/C=N/NC(=O)COc2ccccc2)cc1	CHX counter 37.6, Shiga inhibitor 43.7
COc1ccc(S(=O)(=O)NCCc2csc3nc(-c4ccc(OC)c(OC)c4)nn23)cc1C	none (no result: LmPK inh, Giardia FBPA inh, CHX counter, Shiga inhibitor, RE007 growth inh)
CN(C)c1ccc2nc3ccc(=[N+](C)C)cc-3sc2c1	Giardia FBPA inh inconclusive, Tb PYK inh inconclusive, CHX counter 64!, Shiga inhibitor 88, RE007 growth inh inconclusive
COc1cccc2cc(C(=O)NC(C)C3CCCO3)c(=O)oc12 (configuration not stated)	CHX counter 45.1, Shiga inhibitor 63.0
COc1ccccc1N1CCN(C(=O)c2c(C)oc3ncn(CC(C)C)c(=O)c23)CC1	none (no result: LmPK inh, Giardia FBPA inh, CHX counter, Shiga inhibitor, RE007 growth inh)
C[C@@H](C(=O)Nc1ccc2ccccc2c1)[C@@H]1C[C@@]1(C)[C@@H](NC(=O)c1ccncc1Cl)c1ccccc1	none (no result: LmPK inh, Tb PYK inh, CHX counter, Shiga inhibitor, RE007 growth inh)
Cc1c(C(=O)Nc2ccncc2)sc2nc(-c3ccc(F)cc3)cn12	CHX counter 16.8
COc1ccccc1N1CCN(C(=O)c2coc(=O)c(Br)c2)CC1	CHX counter 40, Shiga inhibitor 81
O=c1[nH]c2ccc(NCc3ccc(-c4ccccc4F)o3)cc2[nH]1	none (no result: LmPK inh, Giardia FBPA inh, CHX counter, Shiga inhibitor, RE007 growth inh)
COc1cc(/C=c2\sc3n(c2=O)CCCN=3)ccc1O	CHX counter 24.9
O=C(Nc1ccc(F)cc1)c1ccc(NC(=O)C2CCCO2)cc1 (configuration not stated)	CHX counter 21.2, Shiga inhibitor 73.1
CCOC(=O)CCc1c(C)nc2cc(-c3ccc(Cl)cc3)[nH]n2c1=O	none
COc1ccc(C2C=C(Nc3ccccc3)C(=O)N2c2ccccc2)cc1OC (configuration not stated)	CHX counter 37.7, Shiga inhibitor 65.7
COc1ccc(CCCc2nnc(SCC(=O)Nc3ccc(Cl)cc3)o2)cc1	none (no result: LmPK inh, Giardia FBPA inh, CHX counter, Shiga inhibitor, RE007 growth inh)
CCOc1ccc2c(c1)nc(C)n2C	none
Cc1c(C(=O)NCc2ccccc2Br)oc2c1-c1[nH]ncc1CC2	none (no result: LmPK inh, Giardia FBPA inh, CHX counter, Shiga inhibitor, RE007 growth inh)
CCn1c(=O)c(C(=O)Nc2ccccc2C)c(O)c2ccccc21	Tb PYK inh inconclusive, Shiga inhibitor active
CCN(CC(=O)Nc1ccc(NC(C)=O)cc1)C(=O)c1ccc(N2CCC(C)CC2)c([N+](=O)[O-])c1	none (no result: LmPK inh, Giardia FBPA inh, CHX counter, Shiga inhibitor)
C=CCNC(=O)c1ccc(-c2ccc([N+](=O)[O-])cc2)o1	CHX counter 19, Shiga inhibitor active
O=C(O)c1ccc(-c2nc(-c3ccc(Cl)cc3Cl)cs2)cc1	CHX counter 34, Shiga inhibitor 77
COc1ccc(/C=C2\SC(=S)N(C(C)C(=O)NC3C=CS(=O)(=O)C3)C2=O)cc1 (configuration not stated)	CHX counter 23, Shiga inhibitor 31
COC(=O)C1=C(C(=O)OC)[C@@H]2N(Cc3ccccc3)c3ccccc3[C@@]23C[C@@H](CO)N(C(=O)NC2CCCC2)C3=N1	none
COc1cccc(/C=C2\Oc3cc(OCC(=O)N4Cc5ccccc5C[C@H]4C(=O)O)ccc3C2=O)c1	none
Cc1cccc(-c2noc(-c3ccno3)n2)c1	CHX counter 40.3, Shiga inhibitor 91.1, RE007 growth inh inconclusive
COc1ccc(-c2nc(Cn3c(SCc4cccc(C(F)(F)F)c4)nc4cccnc43)c(C)o2)cc1OC	none (no result: LmPK inh, Giardia FBPA inh, CHX counter, Shiga inhibitor, RE007 growth inh)
O=C(CSc1ccc(-c2ccccc2)nn1)c1ccccc1	CHX counter 42, Shiga inhibitor 60, RE007 growth inh inconclusive
COc1ccc(C2=CC(c3sccc3C)n3nnnc3N2)cc1 (configuration not stated)	CHX counter 40, Shiga inhibitor 109
Cc1nc2nc(NCc3ccc(Br)cc3)[nH]n2c(=O)c1Cc1ccccc1	none (no result: LmPK inh, Giardia FBPA inh, CHX counter, Shiga inhibitor, RE007 growth inh)
